Results from PubChem BioAssay (EPA / NIEHS).
Inconclusive results are not listed. More than one record can exist for a structure, and the calls need not agree. Calls of active or inactive are those of the source. Rule for the calls, unless noted: active = hit-call score of the fitted dose curve at least 0.9, where 1 is the maximum; inactive = score below 0.9.

Key:
[1] = ATG_M_06_TRANS: Attagene TRANS-FACTORIAL HepG2 Assay for M06 Transcription Factor (Internal Marker) (AID 2282983; active = hit-call score of the fitted dose curve at least 0.9, where 1 is the maximum); details: HepG2 Attagene TRANS M06 internal marker reporter
Procedure, shortened: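 HepG2 cells transiently transfected with multiplexed GAL4-UAS reporter transcription units; after 24 h compound exposure, reporter mRNA measured by RT-PCR, FAM-labelled primer extension, HpaI digestion and capillary electrophoresis. Gain-of-signal fitted versus DMSO baseline; background control readout.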

[2] = ATG_M_32_TRANS: Attagene TRANS-FACTORIAL HepG2 Assay for M32 Transcription Factor (Internal Marker) (AID 2282984; active = hit-call score of the fitted dose curve at least 0.9, where 1 is the maximum); details: HepG2 Attagene TRANS M32 internal marker reporter
Procedure, shortened: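 HepG2 cells transiently transfected with GAL4-UAS reporter units, dosed for 24 hours. Reporter mRNA quantified by RT-PCR, 6-FAM labelling, HpaI digestion and capillary electrophoresis; internal-marker signal fitted upward relative to DMSO.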

[3] = target: Nuclear receptor subfamily 4 group A member 2 (Homo sapiens) (UniProt P43354); assay: ATG_NURR1_TRANS: Attagene TRANS-FACTORIAL HepG2 Assay for human Nuclear Receptor Related Protein 1 (NURR1) (AID 2282985; active = hit-call score of the fitted dose curve at least 0.9, where 1 is the maximum); details: HepG2 Attagene TRANS reporter, mRNA readout
Procedure, shortened: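 HepG2 cells transiently transfected with NURR1-Gal4 chimera and GAL4-UAS reporter units; after 24 hr compound exposure, reporter mRNA quantified by RT-PCR and capillary electrophoresis; gain of signal fitted against DMSO.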

[4] = target: Transcriptional activator Myb (Homo sapiens) (UniProt P10242); assay: ATG_Myb_CIS: Attagene CIS-FACTORIAL HepG2 Assay for human Myeloblastosis (Myb) Proto-Oncogene Transcription Factor (AID 2282986); details: HepG2 Attagene CIS-FACTORIAL Myb reporter transcription; actives raise or lower the signal
Procedure, shortened: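 Reporter mRNA is quantified by RT-PCR and capillary electrophoresis 24 h after dosing HepG2 cells transfected with cis-regulated reporter units, which track endogenous transcription factor activity. Gain and loss of signal are fitted versus DMSO baseline.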

[5] = target: Nuclear respiratory factor 1 (Homo sapiens) (UniProt Q16656); assay: ATG_NRF1_CIS: Attagene CIS-FACTORIAL HepG2 Assay for human Nuclear Respiratory Factor 1 (NRF1) Orphan Gene (AID 2282987); details: HepG2 NRF1 cis-element reporter, Attagene multiplex; actives raise or lower the signal
Procedure, shortened: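 Endogenous NRF1-driven reporter transcription in transfected HepG2 cells after 24 h treatment. Readout: RT-PCR products, 6-FAM labelled and resolved by capillary electrophoresis; changes fitted both directions relative to DMSO.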

[6] = ATG_NFI_CIS: Attagene CIS-FACTORIAL HepG2 Assay for human Nuclear Factor I (NFI) (AID 2282989); details: HepG2 cis-regulatory reporter, NFI response element transcription; actives raise or lower the signal
Procedure, shortened: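 Multiplexed cis-reporter system in human HepG2 cells reports native TF activity as reporter mRNA induction 24 h post-dose. Fragments labelled with 6-FAM, HpaI-digested and resolved by capillary electrophoresis; activity fitted both directions versus DMSO.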

[7] = target: Myc proto-oncogene protein (Homo sapiens) (UniProt P01106); assay: ATG_Myc_CIS: Attagene CIS-FACTORIAL HepG2 Assay for human Myelocytomatosis (Myc) Proto-Oncogene Transcription Factor (AID 2282990); details: HepG2, Attagene cis-reporter transcription factor activity; actives raise or lower the signal
Procedure, shortened: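 Read-out: fluorescent reporter mRNA fragments resolved by capillary electrophoresis after RT-PCR. Human HepG2 liver cells carried transfected cis-element reporter units and were dosed for 24 h. Gain or loss of signal fitted relative to DMSO baseline.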

[8] = ATG_NF_kB_CIS: Attagene CIS-FACTORIAL HepG2 Assay for human Nuclear Factor Kappa B (NF-kB) (AID 2282991); details: HepG2 Attagene cis-factorial NF-kB reporter mRNA; actives raise or lower the signal
Procedure, shortened: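 Readout is reporter transcript level, gain or loss versus DMSO, measured 24 h post-dose via RT-PCR, fluorescent labelling and capillary electrophoresis. Human HepG2 liver cells carried transiently transfected CIS reporter constructs reflecting endogenous factors.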

[9] = ATG_NRF2_ARE_CIS: Attagene CIS-FACTORIAL HepG2 Assay for human Nuclear Factor Erythroid 2 Related Factor 2 (NFR2) response to Antioxidant Response Elements (ARE) (AID 2282992); details: HepG2 Attagene ARE/NRF2 reporter, transcription factor activity; actives raise or lower the signal;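 for AC50: reporter mRNA level measured by RT-PCR and capillary electrophoresis fluorescence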
Procedure, shortened: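 Cis-factorial assay: transfected HepG2 reporter library, 24 h dosing, mRNA readout via RT-PCR/CE; DMSO-referenced bidirectional analysis.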

[10] = ATG_Oct_MLP_CIS: Attagene CIS-FACTORIAL HepG2 Assay for human Octamer-Binding Transcription Factor (Oct) (AID 2282993); details: HepG2 Attagene cis-factorial Oct reporter, mRNA; actives raise or lower the signal
Procedure, shortened: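 After 24 h compound exposure, transfected HepG2 cells were lysed for total RNA; reporter-specific cDNA was PCR-amplified, fluorescently labelled and sized by capillary electrophoresis. Bidirectional curve fitting used DMSO as baseline.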

[11] = target: Cellular tumor antigen p53 (Homo sapiens) (UniProt P04637); assay: ATG_p53_CIS: Attagene CIS-FACTORIAL HepG2 Assay for human p53 Transcription Factor (AID 2282994); details: HepG2 p53 cis-element reporter, Attagene mRNA; actives raise or lower the signal
Procedure, shortened: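 Using HepG2 hepatoma cells carrying cis-acting multiplexed reporters, mRNA induction is detected after a 24 h exposure. Gain- and loss-of-signal responses are fitted relative to DMSO-treated cells.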

[12] = BSK_3C_uPAR: BioMAP Diversity Plus: 3C Assay for Urokinase-type plasminogen activator receptor (uPAR) Biomarker Activity (AID 2282998); details: BioMAP 3C HUVEC, uPAR biomarker ELISA; actives raise or lower the signal
Procedure, shortened: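 Values derive from bidirectional curve fitting relative to DMSO, which served as baseline of activity. uPAR was measured by ELISA in human umbilical vein endothelial primary cultures 24 h after compound addition.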

[13] = BSK_3C_VCAM1: BioMAP Diversity Plus: 3C Assay for Vascular cell adhesion molecule 1 (VCAM1) Biomarker Activity (AID 2282999); details: BioMAP 3C HUVEC, VCAM1 ELISA, cytokine-stimulated; actives raise or lower the signal
Procedure, shortened: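 Human umbilical vein endothelial cells (3C system), biomarker read by ELISA 24 h after dosing; bidirectional fit against DMSO baseline. Cytotoxicity tracked by SRB total-protein staining in parallel cultures at biomarker time.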

[14] = target: Hepatocyte nuclear factor 4-alpha (Homo sapiens) (UniProt P41235); assay: ATG_HNF4a_TRANS: Attagene TRANS-FACTORIAL HepG2 Assay for human Hepatocyte Nuclear Factor 4 alpha (HNF4a) (AID 2282982; active = hit-call score of the fitted dose curve at least 0.9, where 1 is the maximum); details: HepG2 HNF4a transactivation reporter, mRNA readout
Procedure, shortened: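 HepG2 cells transiently transfected with HNF4a-Gal4 chimera and GAL4-UAS reporter units, dosed for 24 h. Reporter mRNA measured by RT-PCR, fluorescent primer extension and capillary electrophoresis; gain-of-signal fitted relative to DMSO.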

Sequence of Cellular tumor antigen p53 (Homo sapiens) (P04637 whole entry, looked up): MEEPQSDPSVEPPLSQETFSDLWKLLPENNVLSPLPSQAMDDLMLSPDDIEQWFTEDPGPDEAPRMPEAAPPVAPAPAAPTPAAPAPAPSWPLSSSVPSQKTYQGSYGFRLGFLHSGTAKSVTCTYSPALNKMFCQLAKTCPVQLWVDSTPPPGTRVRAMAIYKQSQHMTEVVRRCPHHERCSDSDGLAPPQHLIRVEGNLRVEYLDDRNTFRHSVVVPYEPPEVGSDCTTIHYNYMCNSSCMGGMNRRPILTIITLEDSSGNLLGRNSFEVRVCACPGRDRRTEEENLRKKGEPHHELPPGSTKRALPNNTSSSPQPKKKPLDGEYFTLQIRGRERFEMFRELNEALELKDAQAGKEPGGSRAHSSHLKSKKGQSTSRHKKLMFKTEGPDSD
Sequence of Hepatocyte nuclear factor 4-alpha (Homo sapiens) (P41235 whole entry, looked up, the tested form may be a part): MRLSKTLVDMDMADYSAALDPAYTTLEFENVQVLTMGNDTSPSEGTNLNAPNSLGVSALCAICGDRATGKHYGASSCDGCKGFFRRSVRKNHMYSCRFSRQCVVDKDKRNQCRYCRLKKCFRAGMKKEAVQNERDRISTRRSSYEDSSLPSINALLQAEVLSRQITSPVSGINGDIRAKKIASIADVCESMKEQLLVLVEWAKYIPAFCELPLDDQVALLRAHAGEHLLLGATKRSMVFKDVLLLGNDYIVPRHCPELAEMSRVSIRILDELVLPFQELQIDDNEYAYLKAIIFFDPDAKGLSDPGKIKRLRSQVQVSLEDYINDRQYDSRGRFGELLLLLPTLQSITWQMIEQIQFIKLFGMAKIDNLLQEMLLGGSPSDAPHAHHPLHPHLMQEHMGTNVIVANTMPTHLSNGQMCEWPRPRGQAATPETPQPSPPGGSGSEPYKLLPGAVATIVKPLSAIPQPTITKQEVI
Sequence of Nuclear respiratory factor 1 (Homo sapiens) (Q16656 whole entry, looked up): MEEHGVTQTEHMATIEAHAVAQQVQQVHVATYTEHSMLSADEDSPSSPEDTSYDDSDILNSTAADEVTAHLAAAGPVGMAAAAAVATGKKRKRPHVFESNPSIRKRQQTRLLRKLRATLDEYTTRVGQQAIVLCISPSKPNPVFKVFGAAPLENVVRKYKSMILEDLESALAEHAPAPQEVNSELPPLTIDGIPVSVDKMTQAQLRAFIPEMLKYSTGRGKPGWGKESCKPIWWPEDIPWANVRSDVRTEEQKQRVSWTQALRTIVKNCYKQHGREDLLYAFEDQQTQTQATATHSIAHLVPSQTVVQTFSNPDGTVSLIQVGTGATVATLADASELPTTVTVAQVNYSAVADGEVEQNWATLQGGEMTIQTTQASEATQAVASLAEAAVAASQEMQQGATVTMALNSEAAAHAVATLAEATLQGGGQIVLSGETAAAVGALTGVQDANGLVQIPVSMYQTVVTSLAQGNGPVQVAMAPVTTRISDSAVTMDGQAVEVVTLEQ
Sequence of Transcriptional activator Myb (Homo sapiens) (P10242 whole entry, looked up): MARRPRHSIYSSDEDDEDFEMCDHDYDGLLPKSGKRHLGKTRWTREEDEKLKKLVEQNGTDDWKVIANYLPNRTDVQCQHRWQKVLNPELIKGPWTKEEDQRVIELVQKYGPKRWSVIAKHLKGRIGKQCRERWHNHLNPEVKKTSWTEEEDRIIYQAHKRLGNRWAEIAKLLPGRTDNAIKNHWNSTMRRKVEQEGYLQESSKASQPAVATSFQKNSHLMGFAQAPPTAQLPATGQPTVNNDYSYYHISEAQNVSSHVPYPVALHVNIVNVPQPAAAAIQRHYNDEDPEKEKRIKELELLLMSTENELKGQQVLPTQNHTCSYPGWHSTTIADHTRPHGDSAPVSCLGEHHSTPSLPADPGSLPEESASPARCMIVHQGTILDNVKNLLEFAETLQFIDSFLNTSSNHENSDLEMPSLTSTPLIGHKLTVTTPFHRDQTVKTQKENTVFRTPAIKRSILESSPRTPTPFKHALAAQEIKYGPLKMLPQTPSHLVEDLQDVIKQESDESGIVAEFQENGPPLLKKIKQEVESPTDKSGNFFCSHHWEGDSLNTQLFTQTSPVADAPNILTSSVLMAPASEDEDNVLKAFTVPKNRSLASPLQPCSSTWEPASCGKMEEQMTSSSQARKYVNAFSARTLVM
Sequence of Myc proto-oncogene protein (Homo sapiens) (P01106 whole entry, looked up, the tested form may be a part): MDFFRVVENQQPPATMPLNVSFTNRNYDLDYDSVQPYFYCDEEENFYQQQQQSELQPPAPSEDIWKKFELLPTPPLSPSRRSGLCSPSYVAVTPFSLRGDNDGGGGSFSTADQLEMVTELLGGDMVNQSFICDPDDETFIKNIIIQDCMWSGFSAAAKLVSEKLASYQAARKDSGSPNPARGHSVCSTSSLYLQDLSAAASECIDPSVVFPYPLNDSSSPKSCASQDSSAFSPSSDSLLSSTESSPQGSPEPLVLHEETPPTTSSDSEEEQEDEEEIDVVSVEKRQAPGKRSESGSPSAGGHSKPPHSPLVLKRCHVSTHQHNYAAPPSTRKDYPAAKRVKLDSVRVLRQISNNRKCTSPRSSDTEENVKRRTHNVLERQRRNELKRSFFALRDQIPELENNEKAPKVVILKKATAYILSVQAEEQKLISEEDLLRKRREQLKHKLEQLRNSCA
Sequence of Nuclear receptor subfamily 4 group A member 2 (Homo sapiens) (P43354 whole entry, looked up, the tested form may be a part): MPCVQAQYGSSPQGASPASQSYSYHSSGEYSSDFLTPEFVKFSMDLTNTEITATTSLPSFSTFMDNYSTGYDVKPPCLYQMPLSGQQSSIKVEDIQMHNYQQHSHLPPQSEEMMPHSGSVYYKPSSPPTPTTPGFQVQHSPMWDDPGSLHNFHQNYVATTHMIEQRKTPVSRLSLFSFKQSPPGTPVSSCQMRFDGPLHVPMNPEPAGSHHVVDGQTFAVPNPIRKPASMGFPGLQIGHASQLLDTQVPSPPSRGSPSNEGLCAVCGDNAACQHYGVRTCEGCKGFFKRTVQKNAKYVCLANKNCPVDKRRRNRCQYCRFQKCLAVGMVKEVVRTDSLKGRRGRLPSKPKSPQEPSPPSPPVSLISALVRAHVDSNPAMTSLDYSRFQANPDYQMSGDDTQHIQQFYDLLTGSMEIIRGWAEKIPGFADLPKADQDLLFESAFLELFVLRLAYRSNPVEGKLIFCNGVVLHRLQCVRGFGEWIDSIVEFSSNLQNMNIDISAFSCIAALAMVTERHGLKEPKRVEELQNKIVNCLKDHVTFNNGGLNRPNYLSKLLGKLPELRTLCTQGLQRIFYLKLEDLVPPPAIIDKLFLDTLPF

CCCCCCCCCCCCOC(C)=O
outcome [1]: inactive
outcome [2]: inactive
outcome [3]: inactive
outcome [4]: inactive
outcome [5]: inactive
outcome [6]: inactive
outcome [7]: inactive
outcome [8]: inactive
outcome [9]: inactive
outcome [10]: inactive

Cc1ccncc1
outcome [1]: inactive
outcome [4]: inactive
outcome [5]: inactive
outcome [6]: inactive
outcome [7]: inactive
outcome [9]: inactive
outcome [10]: inactive
outcome [11]: inactive

O=C(O)c1ccco1
outcome [2]: inactive
outcome [4]: inactive
outcome [5]: inactive
outcome [6]: inactive
outcome [7]: inactive
outcome [9]: inactive
outcome [10]: inactive
outcome [11]: inactive

O=C(O)C(F)(F)OC(F)(F)C(F)(F)OC(F)(F)C(F)(F)C(F)(F)C(F)(F)F
AC50 [12]: 38.7 µM (active)
outcome [12]: inactive
outcome [13]: inactive

C=CCOC(=O)/C=C\C(=O)OCC=C
outcome [2]: inactive
outcome [4]: inactive
outcome [5]: inactive
outcome [6]: inactive
outcome [7]: inactive
AC50 [8]: 15.8 µM (active)
AC50 [9]: 6.75 µM (active)
outcome [10]: inactive
AC50 [11]: 156 µM (active)

CCCCN(CCO)CCO
outcome [14]: inactive
outcome [4]: inactive
outcome [5]: inactive
outcome [6]: inactive
outcome [7]: inactive
outcome [8]: inactive
outcome [9]: inactive
outcome [10]: inactive
outcome [11]: inactive
outcome [12]: inactive
outcome [13]: inactive

CCCCCCCCCCOC(=O)c1ccccc1C(=O)OCCCCCCCC
outcome [14]: inactive
outcome [5]: inactive
outcome [6]: inactive
outcome [7]: inactive
outcome [8]: inactive
outcome [9]: inactive
outcome [10]: inactive
outcome [11]: inactive

C=C(F)C(=O)OC(C(F)(F)F)C(F)(F)F
outcome [12]: inactive
outcome [13]: inactive

CCC(CC)CO
outcome [14]: inactive
outcome [2]: inactive
outcome [5]: inactive
outcome [6]: inactive
outcome [7]: inactive
outcome [8]: inactive
outcome [9]: inactive
outcome [10]: inactive

C=C(C)C(=O)OCCC(F)(F)C(F)(F)C(F)(F)C(F)(F)C(F)(F)C(F)(F)C(F)(F)C(F)(F)F
outcome [12]: inactive
outcome [13]: inactive

C=CC(C)CCCC(C)(C)O (stereo not drawn)
outcome [1]: inactive
outcome [4]: inactive
outcome [5]: inactive
outcome [6]: inactive
outcome [7]: inactive
outcome [8]: inactive
outcome [9]: inactive
outcome [10]: inactive
outcome [11]: inactive

CCCCCCCCCCCCS
outcome [5]: inactive
outcome [6]: inactive
outcome [7]: inactive
outcome [8]: inactive
AC50 [9]: 26.4 µM (active)
outcome [10]: inactive
outcome [11]: inactive
AC50 [12]: 26.4 µM (active)
AC50 [13]: 20 µM (active)

CCCc1ccc(N)cc1
outcome [4]: inactive
outcome [5]: inactive
outcome [6]: inactive
outcome [7]: inactive
outcome [8]: inactive
outcome [9]: inactive
outcome [10]: inactive
outcome [11]: inactive

C=C(C)C(=O)OCCN(C)C
outcome [14]: inactive
outcome [4]: inactive
outcome [5]: inactive
outcome [6]: inactive
outcome [7]: inactive
outcome [9]: inactive
outcome [10]: inactive
outcome [11]: inactive

CC(C)CCCC(C)(C)O
outcome [2]: inactive
outcome [4]: inactive
outcome [5]: inactive
outcome [6]: inactive
outcome [7]: inactive
outcome [8]: inactive
outcome [9]: inactive
outcome [10]: inactive
outcome [11]: inactive
outcome [12]: inactive
outcome [13]: inactive

CCCC1CCC(=O)CC1
outcome [1]: inactive
outcome [2]: inactive
outcome [4]: inactive
outcome [5]: inactive
outcome [6]: inactive
outcome [7]: inactive
outcome [9]: inactive
outcome [10]: inactive

O=S1(=O)CC=CC1
outcome [14]: inactive
outcome [4]: inactive
outcome [5]: inactive
outcome [6]: inactive
outcome [7]: inactive
outcome [8]: inactive
outcome [9]: inactive
outcome [10]: inactive
outcome [11]: inactive

CCCCCCCOC(C)=O
outcome [2]: inactive
outcome [5]: inactive
outcome [6]: inactive
outcome [7]: inactive
outcome [9]: inactive
outcome [10]: inactive
outcome [11]: inactive

CCCCCCCCCOS(=O)(=O)O
outcome [14]: inactive
outcome [1]: inactive
outcome [4]: inactive
outcome [5]: inactive
outcome [6]: inactive
outcome [7]: inactive
outcome [9]: inactive
outcome [10]: inactive
outcome [11]: inactive

CC(=O)OC(C)(C)C1CC=C(C)CC1 (stereo not drawn)
outcome [2]: inactive
outcome [3]: inactive
outcome [4]: inactive
outcome [5]: inactive
outcome [6]: inactive
outcome [7]: inactive
outcome [9]: inactive
outcome [10]: inactive
outcome [11]: inactive
AC50 [12]: 32.3 µM (active)
outcome [13]: inactive
